# Records with an inconclusive call do not appear. Where a call stands in place of a potency, no number is given. A number with no mark means an inactive call. The source made the active and inactive calls. Calls follow the shape of the dose curve; as a rule, active = well fitted curve in the direction sought with a large enough effect; inconclusive = small, poorly fitted or top-dose-only effect, or another doubt; inactive = no such curve, though single readings can be large; an effect the other way counts as inactive or inconclusive.
# Legend:
# [1] = biological target: Cellular tumor antigen p53 (Homo sapiens) (UniProt P04637); assay: Primary qHTS for small molecule compounds that upregulate eGFP-tagged delta133p53alpha (in N-terminal) cells. (AID 2060322); details: NCI-H358 eGFP-delta133p53alpha fluorescence, 24 h; activation: stronger effect = higher value; also: nearly all actives have a fitted effect of over 75% in size; also: potency is read from the fitted curve at half-maximal effect;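 as to activation: cells pre-induced with doxycycline then dosed without doxycycline; series mostly up to about 56 µM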
# Chain of Cellular tumor antigen p53 (Homo sapiens) (P04637 whole entry, looked up): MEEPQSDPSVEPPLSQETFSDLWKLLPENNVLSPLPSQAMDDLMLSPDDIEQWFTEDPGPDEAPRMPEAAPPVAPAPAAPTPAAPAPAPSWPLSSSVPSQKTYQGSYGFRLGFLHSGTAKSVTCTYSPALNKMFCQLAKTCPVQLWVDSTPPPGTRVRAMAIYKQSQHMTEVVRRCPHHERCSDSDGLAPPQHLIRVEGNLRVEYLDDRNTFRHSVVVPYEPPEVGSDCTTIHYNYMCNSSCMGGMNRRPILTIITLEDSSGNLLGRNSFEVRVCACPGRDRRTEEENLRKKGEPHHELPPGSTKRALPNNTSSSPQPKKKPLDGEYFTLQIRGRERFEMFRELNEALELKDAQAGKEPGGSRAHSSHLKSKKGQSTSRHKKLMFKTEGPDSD
# In short: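 NCI-H358 cells pre-induced 24 h with 10 ng/ml doxycycline for eGFP-delta133p53alpha, plated dox-free and exposed 24 h at 37C to titrated compounds. Fixed, Hoechst-stained; gated GFP peak intensity by laser scanning cytometry, normalized to DMSO (0%) and 57.5 uM 5-azacytidine (100%).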
# [2] = biological target: Aldehyde dehydrogenase, mitochondrial (Homo sapiens) (UniProt P05091); assay: qHTS for Inhibitors of the Aldehyde Dehydrogenase Family (ALDH2) Primary screen (AID 2061308); also: nearly all actives have a fitted effect of over 55% in size
# [3] = biological target: Retinaldehyde dehydrogenase 3 (Homo sapiens) (UniProt P47895); assay: qHTS for Inhibitors of the Aldehyde Dehydrogenase Family (ALDH1A3) Primary screen (AID 2061315)
SMILES,activation [1],Potency [2],Potency [3],Potency [1],"activity change, negative = inhibition [2]","activity change, negative = inhibition [3]"
CC(=O)O[C@H]1C[C@@]2(C)[C@@H](CC[C@H]3[C@@]4(C)C=CC(=O)[C@@H](C)[C@@H]4[C@H](O)C(=O)[C@@]32C)/C1=C(/CCC=C(C)C)C(=O)O,17.6%,inactive,inactive,,,
N#Cc1cc(-c2ccnc(Nc3ccc(N4CCOCC4)cc3)n2)ccc1OC1CCOCC1,-18.8%,inactive,inactive,,,
CC1(CO)CC2C(O)C3=C(CC(C)(O)C2C1)C(=O)OC3 (centres undefined),-12.2%,inactive,inactive,,,
C=C1CC[C@@H]2[C@@](C)(CO[C@@H]3O[C@H](CO)[C@@H](O)[C@H](O)[C@H]3O)[C@H](O)CC[C@@]2(C)[C@@H]1CC/C(C)=C/CO[C@@H]1O[C@H](CO)[C@@H](O)[C@H](O)[C@H]1O,23.2%,inactive,inactive,,,
C=CCC/C=C/C#CCCCCCCCC[C@H]1C(=O)O[C@H](C)[C@@H]1O,8.4%,inactive,inactive,,,
COc1c2cc(c(O)c1OC)-c1cc(ccc1O)CCC(O)CCCC2 (centres undefined),11.5%,inactive,inactive,,,
CC1CCC2(C(=O)OC3OC(CO)C(O)C(O)C3O)CCC3(C)C(=CCC4C5(C)CCC(O)C(C)(CO)C5CCC43C)C2C1(C)O (centres undefined),-6.87%,inactive,inactive,,,
CC1CC(=O)[C@]2(O)C(C(=O)OCCc3ccc(O)cc3)=CO[C@@H](O[C@@H]3O[C@H](CO)[C@@H](O)[C@H](O)[C@H]3O)[C@H]12 (some centres undefined),-18.3%,inactive,inactive,,,
COC(=O)[C@@]1(C)CC[C@]2(C(=O)O[C@@H]3O[C@H](CO)[C@@H](O)[C@H](O)[C@H]3O)CC[C@]3(C)C(=CCC4[C@@]5(C)CC[C@H](O[C@@H]6O[C@H](C(=O)O)[C@@H](O)[C@H](O)[C@H]6O)C(C)(C)C5CC[C@]43C)[C@@H]2C1 (some centres undefined),-16.8%,inactive,inactive,,,
Cc1ccc(C)c(NC(=O)CNS(=O)(=O)c2ccc3[nH]c(=O)oc3c2)c1,17%,inactive,inactive,,,
C=C1CCC2C(C)(C)C(O)CCC2(C)C1CCC(C)CCOC(=O)CCC(=O)O (centres undefined),-3.82%,inactive,inactive,,,
COC(=O)[C@H]1[C@H]2C[C@@H]3c4[nH]c5cc(OC)ccc5c4CCN3C[C@H]2C[C@@H](OC(=O)/C=C/c2cc(OC)c(OC)c(OC)c2)[C@@H]1OC,,inactive,inactive,7.93 µM (active),,
Cc1nc(Nc2n[nH]c3c2CN(C(=O)NC(CN(C)C)c2ccccc2)C3(C)C)c2sccc2n1 (centres undefined),,inactive,inactive,10.7 µM (active),,
N#Cc1ccc(-c2ccc(S(=O)(=O)Nc3cccc(N)n3)cc2)cc1,2.86%,inactive,inactive,,,
CC(C)=CCC/C(C)=C/CC/C(C)=C/COC1OC(COC2OCC(OC3OCC(O)C(O)C3O)C(O)C2O)C(O)C(OC2OC(C)C(OC3OC(C)C(OC4OCC(OC5OC(C)C(O)C(O)C5O)C(O)C4O)C(O)C3O)C(O)C2O)C1O (centres undefined),4.58%,,,,7.18% [at 11.2 µM],-4.87% [at 11.2 µM]
C=C(C)[C@@H]1CC[C@]2(C(=O)O)CC[C@]3(C)C(CCC4[C@]5(C)C(CC[C@]43C)C(C)(C)[C@@H](O)[C@@H]5C(=O)O)C12 (some centres undefined),-18.3%,inactive,inactive,,,
CC[C@H]1OC(=O)[C@H](C)C(=O)[C@H](C)[C@@H](OC2O[C@H](C)C[C@H](N(C)C)[C@H]2O)[C@@H](C)C[C@@H](C)C(=O)/C=C/[C@]1(C)O (some centres undefined),-4.58%,inactive,inactive,,,
N#Cc1cc(-c2n[nH]c(-c3ccncc3)n2)ccn1,4.46%,inactive,inactive,,,
CC1=C2C3OC(=O)C(C)C3(O)CCC2(C)CCC1O (centres undefined),-10.7%,inactive,inactive,,,
COc1cc(CCCO)ccc1O[C@@H]1O[C@H](CO)[C@@H](O)[C@H](O)[C@H]1O,-16.1%,inactive,inactive,,,
O=C(O)Cc1nn(Cc2nc3cc(C(F)(F)F)ccc3s2)c(=O)c2nccnc12,-6.33%,inactive,inactive,,,
COC1=CC(=O)O/C1=C(/OC)[C@@H]1O[C@H]1c1ccccc1,-3.05%,inactive,inactive,,,
C=C(C)C1Cc2c(ccc3c2OCC(c2ccc(O)cc2O)C3)O1 (centres undefined),32.1%,inactive,inactive,,,

# — PubChem BioAssay (NCATS)
